A selection: hits, their analogues and other compounds. The true share with any hit is near 2.8%.
Shn3 inh set2 – Schnurri-3 reporter inhibition in Clone20 osteoblasts. Clone20 osteoblast Shn3 3'UTR firefly luciferase, 24 h. inhibition, % at 12.5 µM. hit rate 0.52% among 360,000;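 active means mean inhibition of at least 75% with every replicate also reaching 75%; inconclusive means mean inhibition at least 75% but some replicate below; inactive means mean inhibition below 75%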
KKLEB tox – CF airway cell cytotoxicity counter-screen; KKLEB CF airway cells viability, ATPlite luminescence, overnight; hits give low values; cells stimulated with P. aeruginosa culture filtrate; activity change (cytotoxicity), % at 5 µM; hit rate 0.36% among 360,000;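 active means corrected activity change at or below -50% at 5 µM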
Peg3 prom inh-1 – inhibitors of Peg3 promoter; hit rate 1.7% among 360,000; HeLa PEG-Prom luciferase reporter, luminescence, overnight; inhibition, % at 20 µM;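 active means inhibition of at least 50% at 20 µM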
HIF-2a block – HIF-2a inhibition | 786-0 RCC cells HIF-2a reporter, luciferase luminescence, overnight | inhibition, % at 18.8 µM | hit rate 0.72% among 360,000 | AID 624352;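 active means inhibition of the luminescence signal of 40% or more relative to plate controls, in a single-dose primary screen at 18.75 µM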
CF NFkB inh – inhibitors of cystic fibrosis induced NF-kB; KKLEB NF-kB-GFP reporter, PAF-induced, GFP fluorescence overnight; hit rate 0.86% among 360,000; AID 588850; inhibition, % at 5 µM;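 active means at least 50% inhibition at 5 µM, scaled per plate between neutral and stimulator controls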;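 further: PAF is a Pseudomonas aeruginosa culture filtrate used as stimulus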
TRPM1 prom inh – MITF TRPM1 promoter inhibition in SK-MEL-5 cells | SK-MEL-5 TRPM1 promoter luciferase, 24 h | inhibition, % at 12.5 µM | hit rate 0.83% among 330,000 | AID 488899;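 active means mean inhibition across replicates of 60% or more, whatever share of single replicates reaches that level; inconclusive means some that reach 60%, reason not given; inactive means mean inhibition across replicates below 60%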
Peg3 prom inh-2 – confirmation of Peg3 promoter inhibitors | shares compounds with Peg3 prom inh-1 | HeLa PEG-Prom luciferase reporter, luminescence, overnight | inhibition, % at 20 µM | hit rate 84% among 1,300;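 active means at 20 µM dose, 40% or more inhibition averaged across four replicates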
Each line names hits and unclear results; the compound was inactive in the other large screens (follow-up assays come after a bar, where shown).

COC(=O)c1c(NC(=O)CCCC(=O)O)sc(C)c1C	none
NC(Cc1ccccc1)c1csc(Nc2nccc(C(F)(F)F)n2)n1 (stereo not drawn)	none (no result: TRPM1 prom inh)
Cc1cc2cc(C)c3nnc(SCC(=O)Nc4ccc(S(=O)(=O)N5CCCCC5)cc4)n3c2cc1C	Peg3 prom inh-1 68.6 | Peg3 prom inh-2 inactive
CC(=O)[C@H]1CC[C@H]2[C@@H]3CC=C4C[C@@H](OS(=O)(=O)O)CC[C@]4(C)[C@H]3CC[C@]12C	none
O=C1[C@H](Cc2ccccc2)NCCCC[C@@H](c2ccc(Cl)cc2)N1Cc1ccc(Cl)cc1	Peg3 prom inh-1 76 | Peg3 prom inh-2 inactive
CC(C)c1ccc(NC(=O)Nc2nc(C(C)N)cs2)cc1 (stereo not drawn)	Peg3 prom inh-1 85.6 (no result: TRPM1 prom inh) | Peg3 prom inh-2 90.2
S=C1SCN(Cc2ccccc2)CN1Cc1ccccc1	none
Cc1[nH]nc(-c2ccc(O)cc2O)c1-c1ccc(Cl)cc1	none
N#Cc1nc(-c2ccc(OCc3ccc(Cl)cc3)cc2)oc1N1CCC(C(N)=O)CC1	none
COc1ccc(C(NC(C)=O)c2ccc3cccnc3c2O)c(OC)c1 (stereo not drawn)	Shn3 inh set2 90, Peg3 prom inh-1 61, TRPM1 prom inh 63 | Peg3 prom inh-2 65
CCCCC(=O)NC(c1ccc(Cl)cc1)c1ccc2cccnc2c1O (stereo not drawn)	Shn3 inh set2 86, Peg3 prom inh-1 62 (no result: TRPM1 prom inh) | Peg3 prom inh-2 69
CCCCCCCCCC[N+](C)(C)CC/C=C1/c2ccccc2Sc2ccc(Cl)cc21	Shn3 inh set2 87.0, Peg3 prom inh-1 107.5, HIF-2a block 49.1 | Peg3 prom inh-2 99.5
Cc1cccc(CN2C(=O)[C@H]3Cc4c([nH]c5ccccc45)C(C)(C)N3C2=O)c1	Peg3 prom inh-1 60 | Peg3 prom inh-2 49
CC(C)C(=O)Nc1cccc(NC(=O)CCN2C(=O)c3ccccc3S2(=O)=O)c1	none
Cc1ccc(COC(=O)c2cc([N+](=O)[O-])ccc2N2CCOCC2)cc1	none
COc1ccc2nc3n(c(=O)c2c1)-c1cc2ccccc2cc1C(=O)NC3Cc1ccc(O)cc1 (stereo not drawn)	Peg3 prom inh-1 78 (no result: TRPM1 prom inh) | Peg3 prom inh-2 86
CCOc1cccc(-c2c(C(=O)N/N=C(\C)c3ccccn3)nnn2-c2nonc2N)c1	Shn3 inh set2 93.9, Peg3 prom inh-1 74.2, TRPM1 prom inh 60.8 | Peg3 prom inh-2 63.9
COc1cc(CN(C)C)cc(C=O)c1O	none
CC(=O)N1CCN(c2cc(-c3ccccc3)nc3cc(-c4cccc(Cl)c4)nn23)CC1	Peg3 prom inh-1 55 (no result: TRPM1 prom inh) | Peg3 prom inh-2 58
COc1cc(C#Cc2c(-c3cncn3C)n(C)c3ccc(-c4cc(OC)c(OC)c(OC)c4)cc23)cc(OC)c1	none
COC(=O)C1CSC(C(=O)OC)N1C(=O)CN1CCN(c2ccccc2)CC1 (stereo not drawn)	none
COc1ccc(Cl)cc1-c1nc(-c2ccc(NC(=O)c3ccncc3)cc2)no1	none
COc1ccc(CN2CCN(C(=O)C3CCN(C(=O)Nc4ccccc4)CC3)CC2)cc1OC	none
Cc1ccccc1NC(=O)Nc1nc(C(N)C2CCCCC2)cs1 (stereo not drawn)	Peg3 prom inh-1 85.7 (no result: TRPM1 prom inh) | Peg3 prom inh-2 80.6
COc1cc(/C=C/c2ccc3cccc(O)c3n2)c(Br)cc1O	Peg3 prom inh-1 98 | Peg3 prom inh-2 92
COC1=C(Br)C(=O)c2nc(C)ccc2C1=O	Peg3 prom inh-1 107.4 (no result: TRPM1 prom inh) | Peg3 prom inh-2 100.0
Cn1c2ccccc2c2ccc3c(c21)C(=O)C=CC3=O	Shn3 inh set2 94.4, Peg3 prom inh-1 104.5, TRPM1 prom inh 89.3 | Peg3 prom inh-2 100.7
CCCC(=O)NC(c1cccc([N+](=O)[O-])c1)c1ccc2cccnc2c1O (stereo not drawn)	Shn3 inh set2 87, Peg3 prom inh-1 58 (no result: TRPM1 prom inh) | Peg3 prom inh-2 66
O=C(CCl)N1c2ccccc2Sc2ccc3ccccc3c21	Peg3 prom inh-1 106.9 (no result: TRPM1 prom inh) | Peg3 prom inh-2 100.1
COC(=O)C1=C(C(=O)OC)C(C(=O)OC)C(C(=O)OC)C(C(=O)OC)(C(=O)OC)C(C(=O)OC)=C1C(=O)OC (stereo not drawn)	Peg3 prom inh-1 107 | Peg3 prom inh-2 99
CC(=O)O[C@@H]1[C@H]2[C@@H](C[C@@H](C)[C@@H]3C=CC(=O)[C@@]13C)OC(=O)[C@@H]2C	none
CC1(C)Cc2c(c(N3CCOCC3)nc3sc4c(=O)[nH]cnc4c23)CS1	none
COc1cccc(Nc2cc(N3CCOCC3)c3nonc3c2[N+](=O)[O-])c1	none
O=C(OCC(=O)N1CCc2ccccc21)c1ccc(Cl)nc1	none
COc1cccc(NC(=O)C2(C)CCN2Cc2cccc(OC)c2F)c1 (stereo not drawn)	none (no result: TRPM1 prom inh)
CCC(Sc1nc2ccncc2[nH]1)C(=O)Nc1cc(Cl)ccc1C (stereo not drawn)	none
Nc1ccc(-c2nc3ccc(N)cc3o2)cc1	none
COc1cc2c(cc1OC)n(CC(=O)NC1CCCCCC1)n1c(C)cc(=O)nc21	none
CCCCC(=O)NC(c1ccc(N(CC)CC)cc1)c1ccc2cccnc2c1O (stereo not drawn)	Shn3 inh set2 94, Peg3 prom inh-1 59 | Peg3 prom inh-2 70
Cc1ccc(-c2nn(-c3ccccc3)cc2CSC(=N)N)cc1	Peg3 prom inh-1 101.1 | Peg3 prom inh-2 40.7
CN(C)CCCN1c2ccccc2Sc2ccc3ccccc3c21	Peg3 prom inh-1 61.3 | Peg3 prom inh-2 97.9
CCOC(=O)c1cnc(-n2nc(C)cc2C)nc1NCCc1ccccc1	none
Cc1cc(CSc2ccccc2)ccc1NC(=O)c1ccc(Br)cc1	Peg3 prom inh-1 53.9 | Peg3 prom inh-2 inactive
CCC(=O)NC(c1ccc(OC)c(OC)c1)c1cc(Cl)c2cccnc2c1O (stereo not drawn)	Shn3 inh set2 inconclusive, Peg3 prom inh-1 55 | Peg3 prom inh-2 63
CCNC(=O)COc1cccc2ccccc12	none
CCOC(=O)c1sc(Nc2nc3cc4c(cc3s2)OCO4)cc1C	none
COc1ccc2nc(Nc3nc(CSc4nnnn4-c4ccccc4)cc(=O)[nH]3)nc(C)c2c1	Peg3 prom inh-1 73.7 | Peg3 prom inh-2 43.5
Cc1ccc(S(=O)(=O)c2nc(/C=C/c3ccccc3)oc2N2CCC(C(N)=O)CC2)cc1	none (no result: TRPM1 prom inh)
CC(Cl)C(=O)NC(=O)NC12CC3CC(CC(C3)C1)C2 (stereo not drawn)	none
CC1CCN(c2ccc(-c3cccs3)nn2)CC1	KKLEB tox -81, Peg3 prom inh-1 82, HIF-2a block 78, TRPM1 prom inh 79 | Peg3 prom inh-2 78
COc1ccccc1NC(=O)c1ccccc1C(=O)N(C)Cc1ccccc1	none
CCN(CC)C(=O)[C@H]1CC(CC(=O)NCc2cccc(C(F)(F)F)c2)C(=O)N2CCc3c([nH]c4ccc(OC)cc34)[C@]12C (stereo partly drawn)	none
COc1ccccc1C(=O)Nc1nc2ccccc2s1	KKLEB tox -95, Peg3 prom inh-1 104, HIF-2a block 86, TRPM1 prom inh 81 | Peg3 prom inh-2 95

High-throughput results (PubChem)
